Experimental findings from PubChem BioAssay AID623870 (Broad Institute, 2012) are described below.

SMILES strings stand for the structures. Among all 390,000 compounds or so, about 2,600 (0.67%) were called active.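 How the source made its calls: active means mean inhibition of replicates at least 50% and at least half of replicates each reaching 50%; inconclusive means half or more replicates reach 50% but mean below 50%; inactive means the rest.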 For the sample, actives were picked, then their nearest neighbours and some compounds at random.

The target of this test is Transforming acidic coiled-coil-containing protein 3 (Homo sapiens) (UniProt Q9Y6A5). The test can be described thus: disruptors of ARNT/TACC3 protein interaction, primary screen, biochemical, AlphaScreen, single concentration (AID 623870).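 Further: 0% = complete ARNT plus TACC3 wells and 100% = ARNT alone without TACC3.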 Particulars: AlphaScreen His-ARNT PAS-B/GST-TACC3 binding, luminescence; at 9.99 µM; hits give high values; TACC3 fragment carries E629A point mutation.
Regarding `C[C@@H]1CCCCO[C@H](CN(C)C(=O)CCC(F)(F)F)[C@H](C)CN([C@@H](C)CO)C(=O)c2cc(NC(=O)CCCCCC(=O)Nc3ccccc3N)ccc2O1`, the inhibition is 0.568% (inactive).
Turning to `Cc1noc(C)c1S(=O)(=O)N(C)C[C@@H]1OCCCC[C@H](C)Oc2ccc(NC(=O)Nc3ccc4c(c3)OCO4)cc2C(=O)N([C@H](C)CO)C[C@H]1C`, the inhibition was -0.948% (inactive).
On to `CCC(=O)N(C)C[C@H]1Oc2cc(C#CCOC)ccc2S(=O)(=O)N([C@H](C)CO)C[C@H]1C`, for which the inhibition was 1.93% (inactive).
For the compound `Cc1c(NC(=O)C(=O)N/N=C/c2cccs2)c(=O)n(-c2ccccc2)n1C`, the inhibition was 4.89% (inactive).
Regarding `CNC(=O)C[C@H]1CC[C@H]2[C@H](COc3ccc(NC(=O)c4cc(C)on4)cc3C(=O)N2C)O1`, the inhibition was 8.66% (active).
The figure for `Cc1ccc(S(=O)(=O)N(C)C[C@@H]2Oc3c(NC(=O)c4nc5ccccc5s4)cccc3C(=O)N([C@H](C)CO)C[C@@H]2C)cc1` is 9.91% (inactive); for `COc1ccc(C#Cc2cnc3c(c2)C(=O)N([C@H](C)CO)C[C@H](C)[C@H](CN(C)C(=O)CC2CC2)O3)cc1` it is 3.95% (inactive).
Regarding `CCCN(C)C[C@H]1Oc2ncc(C#CCOC)cc2C(=O)N([C@@H](C)CO)C[C@H]1C`, the inhibition is -7.68% (inactive).
For the compound `C[C@H](CO)N1C[C@H](C)[C@@H](CN(C)C)OCCCC[C@H](C)Oc2ccc(NC(=O)C3CCCCC3)cc2C1=O`, the inhibition is -2.97% (inactive).
In the case of `c1ccc(-c2noc(-c3cccs3)n2)nc1`, the inhibition is 48.9% (active).
In the case of `C/C(=N/NC(=O)CSc1ccccn1)c1ccc([N+](=O)[O-])cc1`, the inhibition was -1.61% (inactive).
For the compound `C[C@@H]1CN([C@H](C)CO)C(=O)Cc2cc(NC(=O)Nc3cccc4ccccc34)ccc2O[C@@H]1CN(C)Cc1ccc(C(=O)O)cc1`, the inhibition is -8.02% (active).
For the compound `Fc1ccc(-c2ccc(CNCc3ccccn3)o2)cc1Cl`, the inhibition is 59.1% (active).
Turning to `C[C@H]1CN([C@@H](C)CO)C(=O)c2cc(N(C)C)ccc2O[C@@H]1CN(C)C(=O)Nc1ccc2c(c1)OCO2`, the inhibition was 12.1% (inactive).
`COCC(=O)Nc1ccc2c(c1)OC[C@@H](C)N(C(=O)c1cnccn1)C[C@H](C)[C@H](OC)CN(C)C2=O`: the inhibition was -8.24% (inactive).
The figure for `CO[C@H]1CN(C)C(=O)c2cc(NC(=O)Nc3cccc(F)c3)ccc2OC[C@H](C)N(C(C)=O)C[C@H]1C` is 28% (inactive).
In the case of `Cc1ccc(NC(=O)C2CC2c2ccccc2)cc1` (centres undefined) it was -4.03% (inactive); in that of `O=C(Nc1nnc(-c2ccco2)o1)c1ccc(S(=O)(=O)N2CCOCC2)cc1`, 79.1% (active); in that of `CC(=O)/C(=N\Nc1ccc(Cl)cc1Cl)Sc1cccc2cccnc12`, 61.1% (active).
In the case of `Cn1c(=NC(=O)c2ccco2)sc2cccc(F)c21`, the inhibition was -2.41% (inactive).
As to `CCCc1[nH]nc2c1C(c1ccc(Br)s1)C(C#N)=C(N)O2` (centres undefined), the inhibition was 3.43% (inactive).
On to `O=C(N/N=C/c1cccc2cccnc12)[C@H]1C[C@@H]1c1ccccc1`, for which the inhibition was 73.3% (active).
Regarding `CCOC(=O)N1CCN(C(c2cccnc2)c2ccc3cccnc3c2O)CC1` (centres undefined), the inhibition is 61.4% (active).
With `CO[C@@H]1CN(C)C(=O)c2cc(NC(=O)C3CC3)ccc2OC[C@@H](C)N(Cc2nccs2)C[C@@H]1C`, the inhibition was -5.42% (inactive).
The figure for `O=C(NNC1=NCCC1)c1cccc(S(=O)(=O)N2CCCCC2)c1` is 30.6% (inactive).
In the case of `CCCc1cc(=O)oc2c(C)c(O)c(CN3CCCCC3)cc12` it was 0.049% (inactive); in that of `O=[N+]([O-])c1cc(Cl)cc(/C=N/NC(=S)Nc2cc(S(=O)(=O)N3CCOCC3)ccc2Cl)c1O`, 41.4% (inactive).
On to `CCCNC(=O)N(C)C[C@H]1Oc2ncc(-c3cccc(C#N)c3)cc2C(=O)N([C@@H](C)CO)C[C@@H]1C`, for which the inhibition is -5.02% (inactive).
Turning to `O=C(COC(=O)CCCN1C(=O)c2cccc3cccc(c23)C1=O)NC1CCS(=O)(=O)C1` (centres undefined), the inhibition was 7.07% (inactive).
Regarding `CN(C[C@@H]1[C@H](c2ccccc2)[C@@H](CO)N1Cc1ccccn1)S(C)(=O)=O`, the inhibition was 29.6% (inactive).
For `CN(C)C(=O)C[C@@H]1CC[C@@H](NS(=O)(=O)c2ccccc2)[C@H](CO)O1`, the inhibition was 1.05% (inactive).
`O=C([C@H]1[C@H](CO)[C@H]2Cn3c(ccc(-c4ccccc4)c3=O)[C@@H]1N2Cc1cccnc1)N1CCOCC1`: the inhibition was 42.2% (inactive).
Take `COc1ccccc1Nc1nc(N)nc(CN(C)C2CCCCC2)n1`: the inhibition is 54% (active).
Consider `Cc1coc2c1c(C)cc1oc(=O)c(CC(=O)NCC(=O)N[C@H](C(=O)O)C(C)C)c(C)c12`, for which the inhibition is 2.88% (inactive).
Turning to `COc1ccc2ccccc2c1CNCc1ccccn1`, the inhibition was 55.2% (active).
Regarding `N#C[C@@H]1[C@@H](c2ccc(-c3cccnc3)cc2)[C@H](CO)N1C(=O)Nc1ccc(F)cc1`, the inhibition was -8.19% (inactive).
Take `O=C(C[C@H]1C[C@@H]2c3cc(NC(=O)C4CCOCC4)ccc3O[C@@H]2[C@H](CO)O1)NCC1CC1`: the inhibition is -7.92% (inactive).
With `CCCNC(=O)Nc1ccc2c(c1)C(=O)N(C)C[C@@H](OC)[C@@H](C)CN(Cc1ccccn1)[C@@H](C)CO2`, the inhibition was -2.12% (inactive).
With `CCOc1cc(CNCc2ccccn2)ccc1OCC(=O)NC(C)(C)C`, the inhibition is 36.2% (inactive).
For `O=C(C[C@@H]1CC[C@@H]2[C@H](COC[C@@H](O)CN2Cc2ccc(Cl)cc2)O1)NCc1ccccc1Cl`, the inhibition was 1.65% (inactive).
On to `CCN(CC)c1ccc(/C=N/NC(=O)CNC(=O)c2cccs2)cc1`, for which the inhibition is -3.55% (inactive).
`CNC[C@@H]1OCCCC[C@H](C)Oc2ccc(NC(=O)Nc3ccc(OC)cc3)cc2C(=O)N([C@H](C)CO)C[C@@H]1C`: the inhibition is -2.24% (inactive).
The figure for `CN(C)Cc1cn(CC[C@H]2CC[C@@H](NS(=O)(=O)c3ccccc3)[C@H](CO)O2)nn1` is -3.27% (inactive); for `O=C(CCCO)N/N=C/c1cc(Br)ccc1O` it is 80.7% (active); for `CCCC#Cc1ccc2c(c1)O[C@@H](CN(C)S(=O)(=O)c1cccc(OC)c1)[C@H](C)CN([C@@H](C)CO)S2(=O)=O` it is 4.74% (inactive).
With `O=C(C[C@@H]1C[C@@H]2c3cc(NC(=O)c4ccc5c(c4)OCO5)ccc3O[C@@H]2[C@@H](CO)O1)NCC1CC1`, the inhibition is -5.9% (inactive).
In the case of `Cn1c(=NC(=O)c2ccc3c(c2)OCCO3)sc2cc(S(C)(=O)=O)ccc21`, the inhibition was -1.86% (inactive).
In the case of `O=C(O)c1ccc2c3c(cccc13)C(=O)N(OS(=O)(=O)c1ccccc1)C2=O`, the inhibition is 67.5% (active).
For `O=C(C[C@@H]1C[C@H]2c3cc(NC(=O)C4CCOCC4)ccc3O[C@H]2[C@H](CO)O1)NCc1ccc2c(c1)OCO2`, the inhibition is -5.45% (inactive).
The figure for `C[C@@H]1CCCCO[C@H](CN(C)C(=O)Nc2cccc3ccccc23)[C@H](C)CN([C@@H](C)CO)C(=O)c2cc(NC(=O)CCCN(C)C)ccc2O1` is 14.2% (inactive); for `CCCNC(=O)N1C[C@@H](O)COC[C@H]2O[C@H](CC(=O)NCCCN3CCOCC3)CC[C@@H]21` it is -6.54% (inactive); for `Cc1ccc(CC2CC(=O)N(c3nc(C)cc(C)n3)C2=O)cc1` (centres undefined) it is -8.57% (inactive).
For the compound `CNC[C@@H]1Oc2ccc(NC(=O)CCC(F)(F)F)cc2C(=O)N([C@@H](C)CO)C[C@@H]1C`, the inhibition was -4.46% (inactive).
As for `COC(=O)[C@@H]1CCCN1C(=O)c1cc(COc2cccc3cccnc23)on1`, the inhibition is 6.38% (inactive).
The figure for `CCc1cccc(NC(=O)COC(=O)c2cc(=O)c3ccccc3o2)c1` is -1.51% (inactive); for `COc1ccc(-c2ccc3c(c2)O[C@H](CN(C)Cc2ccccc2C(=O)O)[C@H](C)CN([C@@H](C)CO)S3(=O)=O)cc1` it is 5.2% (inactive).
Consider `CC=Cc1ccc2n(c1=O)C[C@H]1[C@H](CO)[C@@H](C(=O)NC3CCCC3)N(Cc3ccncc3)[C@@H]21` (mixture of isomers), for which the inhibition was 7.61% (inactive).
As to `COc1ccccc1C#Cc1ccc([C@@H]2[C@H](CO)N3CCCCN(CCC(F)(F)F)C[C@@H]23)cc1`, the inhibition was 26% (inactive).
With `COc1cc(SC#N)ccc1N=Cc1c(C)[nH]n(-c2ccc(C)cc2)c1=O`, the inhibition was 2.45% (inactive).
As to `COc1ccccc1S(=O)(=O)N[C@@H]1C=C[C@H](CC(=O)N2CCOCC2)O[C@@H]1CO`, the inhibition is -20.1% (inactive).
As for `COCCNC(=O)C[C@H]1CC[C@@H]2[C@@H](COc3ccc(NC(=O)C4CCOCC4)cc3C(=O)N2C)O1`, the inhibition was -6.26% (inactive).
On to `N/C(=N\OC(=O)Cc1ccc([N+](=O)[O-])cc1)c1ccccn1`, for which the inhibition was 55.4% (active).
The figure for `C=CCOc1ccc(/C=N/NC(=O)C(C)Sc2ccccn2)cc1OCC` (centres undefined) is 14.2% (inactive); for `CC1CCN(S(=O)(=O)c2nnc(NC(=O)COc3ccccc3F)s2)CC1` it is 31.3% (inactive).
With `CN(c1ccccc1)S(=O)(=O)c1ccc(C(=O)N2CCN(c3ccccc3Cl)CC2)cc1`, the inhibition is -20.3% (inactive).
Take `COc1ccccc1NC1=NC(c2ccc(Cl)cc2)N=C(N)N1` (centres undefined): the inhibition is -1.44% (inactive).
In the case of `O=C(NC1CCCC1)[C@H]1[C@H](CO)[C@H]2Cn3c(ccc(-c4ccccc4)c3=O)[C@H]2N1CCc1ccccc1`, the inhibition was 5.95% (inactive).
In the case of `CC(C)NC(=O)N[C@H]1CC[C@H](CC(=O)NCCCN(C)C)O[C@H]1CO` it was -5.48% (inactive); in that of `COc1cccc(S(=O)(=O)N[C@H]2CC[C@H](CCN)O[C@H]2CO)c1`, 0.015% (inactive).

What is called inhibition is the relative decrease from the control value, in per cent.
